The campaign covered roughly 52,000 compounds. About 4,300 (8.3%) were called active. Shown is part of a subset that was picked to be rich in actives. Unmarked numbers belong to inactive results. Rule as the data show it: active = survival mostly below about 52% (no sharp cut-off); inactive = mostly above about 56%.
System: DeltatarO mutant
Assay: growth inhibition of S. aureus wild type versus tarO mutant, primary screen, teichoic acid synthesis inhibitors, RN4220, OD600 (AID 463173)
Details: OD600, 18 h, active compounds read low, screened at 18.75 µg/mL (by protocol)

Row | SMILES | survival
1 | Cc1ccc(S(=O)(=O)N2CCN(Cc3ccccc3Cl)CC2)cc1 | 13% (active)
2 | CCN(CC)C(=O)c1sc2c(c1C)c(=O)n(-c1ccc(Cl)c(Cl)c1)c(=O)n2CC(=O)Nc1cccc(OC)c1 | 70%
3 | Cc1ccc(-n2nc(C(=O)NC(C)C)c(=O)n(C)c2=O)cc1 | 78%
4 | COc1ccc(S(=O)(=O)NC2(C(F)(F)F)NC(=O)N(CCc3ccccc3)C2=O)cc1 (stereo unspecified) | 99%
5 | Fc1ccc([C@@H]2Nc3ccccc3[C@@H]3C=CC[C@@H]32)cc1 | 56%
6 | O=C(Nc1ccc2c(c1)oc1ccccc12)c1cccs1 | 69%
7 | Cn1cc(S(=O)(=O)N2CCCCCC2)cc1C(=O)N1CCN(c2ccc(F)cc2)CC1 | 75%
8 | Cc1c(Cl)cccc1NC(=O)CN1C(=O)COc2ccc(S(=O)(=O)Nc3ccccc3)cc21 | 60%
9 | Cc1cc(C)cc(N2CC(c3nc(-c4cccc(Cl)c4)no3)CC2=O)c1 (stereo unspecified) | 37% (active)
10 | Cc1ccc(C(=O)Nc2nc3n(n2)C(c2ccccc2)C=C(c2ccccc2)N3)cc1 (stereo unspecified) | 57%
11 | Cc1ccc(S(=O)(=O)c2nc(-c3ccco3)oc2SCc2ccccc2Cl)cc1 | 61%
12 | CC(C)(C)C1CCc2nc(NC(=O)COc3ccccc3[N+](=O)[O-])sc2C1 (stereo unspecified) | 106%
13 | Cc1cccc(-n2cc(-c3ccccc3)c3c(NC(C)C)ncnc32)c1 | 107%
14 | Cc1ccc(CCNc2nc3c(S(=O)(=O)c4ccccc4)nnn3c3ccsc23)cc1 | 62% (active)
15 | O=C(c1cn(CCOc2ccc(Cl)cc2)c2ccccc12)C1CCCCC1 | 14% (active)
16 | Cc1ccc(Cl)cc1NC(=O)C(C)n1nnc2sc3c(c2c1=O)CCCC3 (stereo unspecified) | 69%
17 | CCOc1ccc(C(=O)N2CCc3cc(OC)c(OC)cc3C2COc2ccc3c(C)cc(=O)oc3c2)cc1OCC (stereo unspecified) | 57%
18 | CC(=O)Nc1cc(-c2ccccc2)nn1Cc1cccc(Cl)c1 | 57%
19 | CC1N=C2c3ccccc3N=C(SCC(=O)NCCc3ccc(Cl)cc3)N2C1=O (stereo unspecified) | 80%
20 | COC(=O)c1cc2sc(C)cc2n1Cc1ccc(F)cc1Cl | 76%
21 | CCN(CC)C(=O)Cn1c(SCC(=O)Nc2ccc(F)cc2)nc2ccccc21 | 100%
22 | O=C(c1cccs1)N1CCCC(c2nc3c(nnn3Cc3ccc(F)cc3)c(=O)[nH]2)C1 (stereo unspecified) | 101%
23 | CC(C)=CCC(C)(C)C1OCCN1C(=O)Nc1ccccc1 (stereo unspecified) | 95%

Row | SMILES | survival
24 | O=C(Nc1ccc(F)cc1)c1nc(SCc2ccccc2F)ncc1Cl | 99%
25 | O=C(COc1ccccc1[N+](=O)[O-])N1CCC(c2nc3ccccc3o2)CC1 | 79%
26 | O=C(NCc1ccco1)c1ccc2c(c1)N(Cc1ccccc1)C(=O)c1ccccc1S2(=O)=O | 68%
27 | Cc1ccc2nc(-c3ccc(C)o3)c(Nc3ccc4c(c3)OCCO4)n2c1 | 72%
28 | Cc1cc(-c2ccc(C)c(S(=O)(=O)NCCc3ccc(S(N)(=O)=O)cc3)c2)on1 | 92%
29 | Cc1nc(-c2cccc(NC(=O)Nc3ccccc3C(F)(F)F)c2)no1 | 130%
30 | Cn1nnnc1SCCCNCc1ccc(-c2cccc(Cl)c2)o1 | 97%
31 | Cc1ccc(-c2cc3nccc(-c4cc([N+](=O)[O-])ccc4O)n3n2)cc1 | 29% (active)
32 | CCCCN(C(=O)C1CCC1)c1nnc(-c2ccncc2)s1 | 96%
33 | CCN(C(=O)c1ccc2c(=O)n3c(nc2c1)CCCCC3)c1cc(C)ccc1C | 89%
34 | CCOCCCNC(=O)C(c1ccccc1)N(Cc1ccc2c(c1)OCO2)C(=O)c1ccc(NC(C)=O)cc1 (stereo unspecified) | 51%
35 | O=C(Nc1ccc(Cl)cc1Cl)c1cc(S(=O)(=O)NCc2ccc3c(c2)OCO3)ccc1F | 94%
36 | CCOc1ccc(N(c2nc(-c3ccc(OC)c(OC)c3)no2)c2nc(-c3ccc(OC)c(OC)c3)no2)cc1 | 73%
37 | CCn1cc(C(=O)N2CCN(c3ccc(C)cc3)C(C)C2)c(=O)c2cc(S(=O)(=O)N3CCCC3)ccc21 (stereo unspecified) | 87%
38 | CC(C)NC(=O)c1ccc(NC(=O)N2CCCCc3ccccc32)cc1 | 70%
39 | COc1cccc(NC(=O)CSc2nc3ccccc3nc2N2CCOCC2)c1 | 54%
40 | Cc1ccc(C)c(N2CCN(Cc3nnc(-c4ccccc4)o3)CC2)c1 | 91%
41 | Cc1cc(C)c(Cn2c3ccccc3c3cnn(CC(=O)N4CCCCC4)c(=O)c32)c(C)c1 | 126%
42 | O=C1COc2cc(S(=O)(=O)NCc3ccco3)c(Cl)cc2N1 | 98%
43 | Cc1c(NC(=O)c2cc(-c3ccc(F)cc3)on2)c(=O)n(-c2ccccc2)n1C | 72%
44 | Cc1cc(C)cc(OCC(=O)Nc2ccc(-c3nc4ccccc4s3)cc2)c1 | 68%
45 | COc1ccc(Nc2cc(C(=O)NCc3ccccc3OC)c3ccccc3n2)cc1 | -5% (active)
46 | CC(=O)c1ccc(NC(=O)c2cc(-c3ccc(Cl)c(Cl)c3)on2)cc1 | 47% (active)

Row | SMILES | survival
47 | COC(=O)CC1Oc2ccc(F)cc2-n2cc(-c3ccc(C)cc3)nc21 (stereo unspecified) | 91%
48 | COc1ccc(Cl)cc1NC(=O)CCn1c(=O)c2cccn2c2ccccc21 | 42% (active)
49 | Cc1c(C=Nc2ccc(Cl)cc2)c(O)n(C)c(=O)c1C#N | 74%
50 | Cc1ccc2onc(CC(=O)N(C)c3ccccc3)c2c1 | 52%
51 | COc1cccc(-n2c(-c3ccc(Cl)cc3)cc3c2CC(C)(C)CC3=O)c1 | 35% (active)
52 | CN(C)S(=O)(=O)N(CC(=O)NCCSCc1ccc(Cl)cc1Cl)c1ccccc1 | 47% (active)
53 | Cc1ccc(NCc2nc3ccccc3n2CCOc2ccccc2C)cc1 | 3% (active)
54 | COC(=O)c1ccccc1N(C)S(=O)(=O)c1cc2c3c(c1)CC(=O)N3CCC2 | 78%
55 | COc1ccc2nc(N(Cc3cccnc3)C(=O)c3ccc4c(c3)OCCO4)sc2c1 | 65%
56 | Cc1ccc(S(=O)(=O)c2nc(-c3cccs3)oc2SC(C)C)cc1 | 66%
57 | O=C(CSc1nc2c(c(=O)[nH]1)CCCC2)Nc1ccc(Br)cc1 | 58%
58 | CCOC(=O)c1c(S(=O)(=O)N2CCCC(C(=O)Nc3cc(C)ccn3)C2)c(C)n(C)c1C (stereo unspecified) | 83%
59 | COc1cccc(OCCCCn2c(-c3ccc(Cl)cc3)nc3ccccc3c2=O)c1 | 62%
60 | CCOC(=O)C1CCN(C(=O)c2ccc3c(=O)n4nc(Nc5cc(C)ccc5C)sc4nc3c2)CC1 | 84%
61 | Cc1cc(N2CCCCC2)nc2ccc(NC(=O)/C=C/c3ccccc3OC(C)C)cc12 | 73%
62 | CCOC(=O)c1c(NC(C)=O)sc2c(NC(C)=O)cccc12 | 69%
63 | COc1cc(OC)c(-c2cc(C(=O)NCc3ccc(F)cc3)c3c(-c4ccccc4)[nH]nc3n2)cc1OC | 98%
64 | Cc1cc(C(F)(F)F)nn1-c1nc(-c2ccccc2)cc(C(F)(F)F)n1 | 17% (active)
65 | CCOc1ccc(NC(=O)Cn2cc(C(=O)c3ccc(C)cc3)c(=O)c3cc4c(cc32)OCO4)cc1 | 70%
66 | CCc1cc(C(=O)Nc2sc(C)c(CC)c2C#N)no1 | 35% (active)
67 | CCOc1ccc(S(=O)(=O)NCC(c2ccc(N(C)C)cc2)N2CCCC2)cc1 (stereo unspecified) | 107%
68 | O=C(c1cnc2c(c1)COc1ccc(Cl)cc1-2)c1ccccc1O | 105%
69 | COc1ccc(Cn2c(CNC(=O)Cc3cccc([N+](=O)[O-])c3)nc3cccnc32)cc1 | -5% (active)

Row | SMILES | survival
70 | Cc1ccc(-c2noc(CNS(=O)(=O)c3ccc(F)cc3)n2)cc1 | 81%
71 | CCN1CCc2nc3sc(C(=O)Nc4ccccc4OC(F)(F)F)c(N)c3cc2C1 | 44% (active)
72 | CCOC(=O)N1CCc2c(sc3c2c(=O)n(Cc2ccccc2)c(=O)n3Cc2cccc(C)c2)C1 | 83%
73 | Cc1ccc(NCc2cccn2-c2nnc(N3CCC(C(=O)NCCc4ccccc4)CC3)s2)cc1 | 68%
74 | Cc1ccc(SCC(=O)Nc2ccc(O)c(-c3nc4cc(C)ccc4o3)c2)cc1 | 64%
75 | COc1cc(C2CC(=O)N(Cc3cccc(F)c3)c3ccccc3S2)cc(OC)c1OC (stereo unspecified) | 103%
76 | Cc1ccc(S(=O)(=O)c2[nH]c(-c3ccccc3)nc2SCC(=O)O)cc1 | 78%
77 | COc1ccc2c(c1)c1c(c(=O)n(-c3ccccc3C)c(=O)n1CC(=O)NCc1ccc(C)cc1)n2C | 75%
78 | COC(=O)c1nnn(-c2ccc(Br)cc2)c1C(=O)OC | 79%
79 | CCOc1ccc(NC(=O)N(C(C)C)C2CCN(C(C)=O)CC2)cc1 | 76%
80 | Cc1cccc(N(CC(=O)N(C)Cc2ccccc2)S(=O)(=O)c2ccccc2)c1C | 47%
81 | CCN1CCN(CCCNC(=O)c2cc3c(=O)n(CC)c4ccccc4c3s2)CC1 | 97%
82 | O=C(c1ccccc1)C(Nc1ccccn1)c1ccccc1 (stereo unspecified) | 99%
83 | Cc1ccc2oc(-c3ccc(Cl)cc3)c(O)c(=O)c2c1 | 72%
84 | Cc1ccccc1Cn1nnc2c(=O)[nH]c(C3CCN(C(=O)c4ccccc4Cl)CC3)nc21 | 17% (active)
85 | COc1ccc(-n2nnc(-c3nsc(NC(=O)c4cccc(C)c4)n3)c2C)cc1OC | 88%
86 | CCOc1ccccc1CNC(=O)c1ccc2nc(Cc3ccc(OC)cc3)oc2c1 | 73%
87 | COc1ccc(NC(=O)c2oc3ccccc3c2NC(=O)c2cc(=O)c3cc(Cl)ccc3o2)cc1 | 54%
88 | CC(Sc1nnc(-c2ccccc2Br)o1)C(=O)Nc1cccc(Cl)c1 (stereo unspecified) | 34% (active)
89 | Cc1ccc(C(=O)NCCSc2c[nH]c3ccccc23)cc1C | 46% (active)
90 | O=C(NC1CCCCC1)N1CCN(Cc2ccccc2)CC1 | 69%
91 | COc1ccccc1/C=C/c1nc(C#N)c(N2CCCCC2)o1 | 75%

From PubChem BioAssay AID463173 (ICCB-Longwood Screening Facility, Harvard Medical School, 2010)
